According to PubChem BioAssay AID434939 (The Scripps Research Institute Molecular Screening Center, 2010):
The campaign covered roughly 2,300 compounds. About 2,000 (87%) were called active. No stated cut-off is given here; in the data, active means activation above about 11%; inactive means the rest. So high a share suggests a set chosen from earlier hits. The list is a sample of the results.

target: Nuclear receptor subfamily 1 group I member 2 (Homo sapiens) (UniProt O75469); experiment: human PXR activators, counter-screen for AHR activator project, cell-based, luciferase luminescence (AID 434939); conditions: cell-based PXR reporter, at 11.6 µM, active compounds read high;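 further: human hepatoma DPX-2 cells expressing full-length human PXR; 0% = DMSO and 100% = reference agonist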
Sequence (O75469 whole entry, looked up): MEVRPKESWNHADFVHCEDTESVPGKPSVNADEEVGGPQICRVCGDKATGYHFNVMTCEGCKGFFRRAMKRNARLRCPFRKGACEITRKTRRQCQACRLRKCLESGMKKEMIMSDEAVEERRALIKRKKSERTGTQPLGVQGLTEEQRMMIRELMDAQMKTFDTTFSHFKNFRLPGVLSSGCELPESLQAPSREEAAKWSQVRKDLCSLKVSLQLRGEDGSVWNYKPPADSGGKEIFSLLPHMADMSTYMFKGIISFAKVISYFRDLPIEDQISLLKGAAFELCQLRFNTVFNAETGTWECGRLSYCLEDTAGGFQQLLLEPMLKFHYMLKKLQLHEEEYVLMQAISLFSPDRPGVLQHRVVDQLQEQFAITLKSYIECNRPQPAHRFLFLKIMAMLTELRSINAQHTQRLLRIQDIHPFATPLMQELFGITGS

Row | Compound | activation
1 | Cc1ccc(-c2nc(C#N)c(NCCCn3ccnc3)o2)cc1 | 34.4% (active)
2 | COc1cccc(-n2c(SCC(=O)NC3CCCCC3)nc3n[nH]c(C)c3c2=N)c1 | 160% (active)
3 | CSc1ncccc1C(=O)Nc1nc2ccc(F)cc2s1 | 11.7% (active)
4 | O=C(Cn1c(NCCO)nc2ccccc21)c1ccc(Cl)cc1Cl | 31.4% (active)
5 | O=C(Nc1ccc(C(F)(F)F)cc1)c1cccc(-n2cnnn2)c1 | 16.3% (active)
6 | Nc1[nH][nH]c(=O)c1N=Nc1ccc2c(c1)OCO2 | 11.2% (active)
7 | Cc1cc(O)c(C(=O)/C=C/c2c(F)c(F)c(F)c(F)c2F)c(=O)o1 | 23.8% (active)
8 | COc1cccc(OC)c1C(=O)Nc1ccc(N2CCCCC2)cc1 | 53.1% (active)
9 | Cc1csc(NC(=S)Nc2cccc(Cl)c2)n1 | 21.6% (active)
10 | O=C(NC1CC1)C1=C[C@H](c2c[nH]c3ccccc23)C[C@H](OCc2ccc(CO)cc2)O1 | 22.2% (active)
11 | c1cnc(N2CCN(c3ccc4ccccc4n3)CC2)nc1 | 36.7% (active)
12 | CNC(=O)c1ccc2nc(NC(C)=O)sc2c1 | 9.52% (inactive)
13 | Cn1nc(-c2ccc(Cl)cc2)c2cc(C(=O)NCc3ccco3)sc21 | 26.7% (active)
14 | CC(=O)Nc1ccc(-c2nc3ccccc3o2)cc1 | 10.9% (active)
15 | COc1cc2ccccc2cc1C(=O)Nc1ccc(N2CCOCC2)cc1 | 30.4% (active)
16 | Cn1cc(Cl)c(C(=O)NNC(=S)Nc2cccc(Cl)c2)n1 | 22.8% (active)
17 | O=C(Nc1ccc(-c2csc(Nc3cccc(C(F)(F)F)c3)n2)cc1)c1cccc(C(F)(F)F)c1 | 5.47% (inactive)
18 | C=CCOc1c(Br)cc(/C=N\n2nnnc2N)cc1OC | 78.1% (active)
19 | COc1ccc(Nc2nnc(C)c3ccccc23)cc1 | 73.7% (active)
20 | CC(C)n1ncc2c(C(=O)Nc3ccc(CC#N)cc3)cc(C3CC3)nc21 | 48.4% (active)
21 | CCn1c2ccccc2c2cc(NC(=O)C/C(C)=N/NC(=O)c3ccccc3N)ccc21 | 45.7% (active)
22 | COc1cc(CNCc2ccc3c(c2)OCO3)c([N+](=O)[O-])cc1OC | 36.7% (active)

Row | Compound | activation
23 | NC(=O)Nc1ccccc1C(=O)NCCc1ccccc1 | 18.7% (active)
24 | O=C(Cn1cncn1)N/N=C/c1c2ccccc2cc2ccccc12 | 13.7% (active)
25 | CCn1c(NC(=O)c2nn(C)cc2Br)nc2ccccc21 | 22.6% (active)
26 | C(=N\Nc1ccc2ccccc2n1)/c1ccc2c(c1)OCO2 | -10.5% (inactive)
27 | CCSc1ccccc1C(=O)Nc1ccc2c(c1)OCO2 | 143% (active)
28 | COc1ccc(NC(=O)c2ccco2)cc1NC(=O)c1ccc(C#N)cc1F | 14.9% (active)
29 | COc1ccc2nc(Nc3nc(-c4ccncc4)cs3)sc2c1 | 38.6% (active)
30 | CC(C)C(=O)Nc1c(C(=O)c2ccc(F)cc2)oc2ccccc12 | 25.4% (active)
31 | C/C(=N\NC(=O)CNc1cccc2ccccc12)c1ccc(Br)s1 | 13.8% (active)
32 | CCOC(=O)c1nc(-c2ccc3c(c2)OCO3)[nH]c1C | 34.2% (active)
33 | Cc1ccc(Cl)cc1NC(=O)C1CCCN(c2cnccn2)C1 (stereo unspecified) | 41.2% (active)
34 | O=C(NCCCn1ccnc1)c1cc(-c2ccccc2)on1 | 41.3% (active)
35 | O=C(CCCCn1c(=O)[nH]c2ccccc2c1=O)NCc1ccc2c(c1)OCO2 | 37.2% (active)
36 | CN(C)S(=O)(=O)Oc1ccccc1C(=O)Nc1ccccc1Cl | 82.8% (active)
37 | Cc1nnc(NC(=O)/C=C/c2ccco2)s1 | 36.6% (active)
38 | Brc1ccc(-c2noc(-c3ccccc3)n2)o1 | 20.2% (active)
39 | S=c1[nH]nc(-c2cc(-c3ccsc3)n[nH]2)n1-c1ccccc1 | 13.7% (active)
40 | Cc1cccc(NC(=O)c2ccc3ccccc3n2)n1 | 20.3% (active)
41 | O=C(CSc1cccc2cccnc12)N/N=C/c1cccnc1 | 10.2% (active)
42 | Brc1ccc(C2CC(c3ccccc3)=Nc3ccccc3N2)cc1 (stereo unspecified) | 39.7% (active)
43 | C=CCNC(=O)CSc1nc2sc(C)c(C)c2c(=O)[nH]1 | 16.4% (active)
44 | COc1cc(NC(=O)c2ccc(-c3csc(C)n3)cc2)c(OC)cc1Cl | 20.9% (active)

Row | Compound | activation
45 | CCN(CC)C(=O)Oc1ccc(Br)cc1C(=O)Nc1ccc(F)c(Cl)c1 | 176% (active)
46 | Cc1ccc(NC(=O)Nc2cccnc2)cc1 | 19.7% (active)
47 | O=C(CC1Nc2ccccc2NC1=O)Nc1ccccc1 (stereo unspecified) | 26.3% (active)
48 | Cc1c(C(=O)NCC(c2ccco2)N2CCCC2)oc2ccc(Cl)cc12 (stereo unspecified) | 56.2% (active)
49 | Cc1ccnc(-n2sc3ccccc3c2=O)n1 | 25.7% (active)
50 | O=C(N/N=C/c1c[nH]c2ccccc12)c1cc2ccccc2o1 | 7.59% (inactive)
51 | Cn1c(C(=O)NCCc2ccsc2)cc2c(=O)n(C)c3ccccc3c21 | 75.7% (active)
52 | COc1cc(/C=N/N=C(\N)c2nonc2N)cc(OC)c1OC | 14.7% (active)
53 | Cc1ccc(NC(=O)NNC(=O)c2sccc2-n2cccc2)cc1 | 27% (active)
54 | C/C(CC1CC(C)(C)OC1=O)=N/Nc1nc(-c2ccccc2)cs1 (stereo unspecified) | 189% (active)
55 | NNc1nc2c(Cl)cccc2s1 | 8.29% (inactive)
56 | CSc1ccc(C#N)cc1NC(=O)c1ccc(Cl)cc1 | 18.5% (active)
57 | CCn1ccnc1CN(C)Cc1nc(-c2ccc3c(c2)OCO3)no1 | 37.5% (active)
58 | S=c1nc2ccccc2c2nc(-c3cccnc3)[nH]n12 | 24.9% (active)
59 | O=C(Nc1cc(S(=O)(=O)Nc2ccc(Cl)cc2)ccc1O)c1ccc(F)cc1F | 38.8% (active)
60 | CC(C(=O)N=Nc1c(O)n(C)c2ccc(Br)cc12)n1cnc2ccccc2c1=O (stereo unspecified) | 60% (active)
61 | CCCCC(=O)Nc1ccc(C(=O)Nc2cc(C(F)(F)F)ccc2Cl)cc1 | 15.4% (active)
62 | Cn1c(SCC(=O)c2ccccc2)ncc(C(=O)Nc2ccc(F)cc2)c1=O | 13.1% (active)
63 | COc1ccccc1NC(=O)C1=C(C)NC2=C(C(=O)CCC2)C1c1ccc(C)o1 (stereo unspecified) | 111% (active)
64 | COc1ccc(C(=O)Nc2ccccc2C(=O)N/N=C/c2ccccc2OC)cc1 | 28% (active)
65 | Cc1cc(N2CCOCC2)nc(-c2ccc(Br)cc2)n1 | 43.3% (active)
66 | Cc1ccnc(NC(=O)c2ccc(Cl)c([N+](=O)[O-])c2)c1 | 42.9% (active)
